# In PubChem BioAssay (NCATS):
# Results filed as inconclusive are left out. Active and inactive are the calls of the source. The call rests on the fitted dose curve; in most records, active means well fitted inhibition curve with a large enough effect; inconclusive means small, poorly fitted or top-dose-only effect; inactive means flat fitted curve, though single readings scatter.
# Test: P-glycoprotein substrates identified in KB-8-5-11 adenocarcinoma cell line, qHTS therapeutic library screen (AID 1346987); further: nearly all actives have a fitted effect of over 65% in size
# Details: KB-8-5-11 (P-gp overexpressing) viability, CellTiter-Glo, 72 h; series mostly up to 44.5 µM; activity change, negative = cytotoxicity: at the top concentration
# Summary of the method: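 P-gp-mediated resistance screen: KB-8-5-11 cells treated 72 h with compounds in dose-response. CellTiter-Glo viability.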
# On the % scale 0 is the no-effect control and ±100 the full control effect.
SMILES,"activity change, negative = cytotoxicity",outcome
C=C1C2(C)CC3C4(C)OC(C5OC56C4=CC(=O)OC6(C)C)C3(C)C13C(=O)OC(C)C3(O)C2=O (stereo not given),4.6% [at 17.3 µM] (inactive),
CC1CC2OCC3(O)CCC(O)C(C14CC(c1ccoc1)OC4=O)C23CO (stereo not given),,inactive
O=C(O)c1ccnc2cc(C(OCC3CCC(F)(F)CC3)c3ccccc3Cl)[nH]c12 (stereo not given),8.48% (inactive),
COc1cccc(C(=O)NCCNc2nc3cc(C)cc(C)c3cc2C#N)c1,-23.7% (inactive),
C/C1=C\CC(C)(C)/C=C/C/C(C(=O)O)=C/CC1,-18.5% (inactive),
COC(=O)C1=COC(O[C@@H]2O[C@H](CO)[C@@H](O)[C@H](O)[C@H]2O)/C(=C\COC(=O)/C=C/c2ccccc2)C1CC(=O)OCCc1ccc(O)cc1 (stereo not given in full),,inactive [at 17.3 µM]
O=C(O)CC1(O)C(=O)Nc2ccccc21 (stereo not given),6.68% [at 93.4 µM] (inactive),
CC1=CCC2C(C)(C)CCCC2(C)C1CC12OC1C(O)C(CO)=CC2O (stereo not given),8.9% (inactive),
C[C@@H]1O[C@@H](O[C@H]2[C@H](O)[C@@H](O)[C@H](OC(=O)[C@]34CCC(C)(C)C[C@H]3C3=CCC5[C@@]6(C)CC[C@H](O[C@@H]7O[C@H](C(=O)O)[C@@H](O)[C@H](O)[C@H]7O)C(C)(C)C6CC[C@@]5(C)[C@]3(C)CC4)O[C@@H]2CO)[C@H](O)[C@H](O)[C@H]1O (stereo not given in full),,inactive [at 9.29 µM]
C[C@@H]1C(=O)O[C@H](C)[C@H]1C[C@@H](O)[C@](C)(O)[C@H]1CC[C@@]2(O)C3=CC(=O)[C@@H]4C[C@@H](O)[C@@H](O)C[C@]4(C)C3CC[C@]12C (stereo not given in full),-0.429% [at 17.3 µM] (inactive),
